Results filed as inconclusive are left out. Activity calls are given as the source filed them. The calls were made as follows, unless noted: active = hit-call score of the fitted dose curve at least 0.9, where 1 is the maximum; inconclusive = response in the unintended direction; inactive = score below 0.9.

In PubChem BioAssay (EPA / NIEHS) one finds outcome and AC50 data, which are given here for six molecules.

The nature of test [1]: Tanguay_ZF_120hpf_JAW_legacy: (Legacy) Oregon State University Tanguay Lab 120 Hour Post-fertilization zebrafish Assay for Jaw Malformation (AID 2283638). An outline of the steps: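 Dechorionated Tropical 5D wild-type zebrafish embryos, one per well, exposed statically from 6 hpf to 120 hpf at 28C in 0.64% DMSO. Jaw malformation was scored by brightfield microscopy as present or absent. It was not scored in dead embryos.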

Test [2] can be described thus: Tanguay_ZF_120hpf_OTIC_legacy: (Legacy) Oregon State University Tanguay Lab 120 Hour Post-fertilization zebrafish Assay for Otic Vesicle Malformation (AID 2283639). The gist of the method:
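Wild-type zebrafish larvae, whole-embryo exposure from early stage to 120 hpf at 28C. Binary brightfield scoring of otic vesicle morphology, fitted in the positive direction against the DMSO baseline.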

Test [3] in a line: Tanguay_ZF_120hpf_PE_legacy: (Legacy) Oregon State University Tanguay Lab 120 Hour Post-fertilization zebrafish Assay for Pericardial Edema (AID 2283640). An outline of the steps: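 Tropical 5D wild-type zebrafish embryos were statically exposed until 120 hpf at 28C, with 0.64% DMSO final. Pericardial edema was scored by brightfield as present or absent; endpoints were not scored in dead embryos.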

Test [4] is described as follows: Tanguay_ZF_120hpf_BRAI_legacy: (Legacy) Oregon State University Tanguay Lab 120 Hour Post-fertilization zebrafish Assay for Brain Malformation (AID 2283641). The gist of the method: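 Tropical 5D wild-type zebrafish embryos exposed statically until 120 hpf at 28C, 0.64% DMSO final, sealed and dark. Brain malformation scored present/absent by brightfield at 120 hpf; dead embryos excluded. Trimethyltin chloride 5uM positive control.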

A short description of test [5]: Tanguay_ZF_120hpf_SOMI_legacy: (Legacy) Oregon State University Tanguay Lab 120 Hour Post-fertilization zebrafish Assay for Somite Malformation (AID 2283647). The gist of the method:
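Dechorionated Tropical 5D wild-type zebrafish embryos, one per well from 6 hpf, statically exposed at 28C to 120 hpf in 0.64% DMSO; somite malformation scored present/absent by brightfield; trimethyltin 5 uM positive control; dead embryos not scored.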

Test [6] can be described thus: Tanguay_ZF_120hpf_PFIN_legacy: (Legacy) Oregon State University Tanguay Lab 120 Hour Post-fertilization zebrafish Assay for Pectoral Fin Malformation (AID 2283648).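 Also: each larva judged yes or no for fin defect by brightfield with dead larvae skipped.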 The gist of the method:
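Binary pectoral fin malformation call at 120 hpf by brightfield microscopy; 5D wild-type zebrafish, chorion removed at 4 hpf, one embryo per well from 6 hpf, static exposure at 28C; DMSO (0.64% final) as baseline.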

The nature of test [7]: Tanguay_ZF_120hpf_CFIN_legacy: (Legacy) Oregon State University Tanguay Lab 120 Hour Post-fertilization zebrafish Assay for Caudal Fin Malformation (AID 2283649). The gist of the method:
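Dechorionated Tropical 5D wild-type embryos, one per well from 6 hpf, static exposure to 120 hpf at 28C in 0.64% DMSO. Caudal fin malformation scored by brightfield as present/absent; not scored in dead embryos.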

Test [8] is described as follows: Tanguay_ZF_120hpf_PIG_legacy: (Legacy) Oregon State University Tanguay Lab 120 Hour Post-fertilization zebrafish Assay for Pigmentation Malformation (AID 2283650). The gist of the method: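 Brightfield scoring of pigmentation malformation at 120 hpf, recorded as binary present/absent per larva. Exposure: dechorionated 5D wild-type embryos, one per well, static from 6 hpf at 28C, final DMSO 0.64% (vol/vol). Dead embryos not scored.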

Test [9] is described as follows: Tanguay_ZF_120hpf_CIRC_legacy: (Legacy) Oregon State University Tanguay Lab 120 Hour Post-fertilization zebrafish Assay for Circulatory Malformation (AID 2283651). The gist of the method:
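Binary circulatory-malformation call at 120 hpf via brightfield imaging, relative to DMSO controls. Embryos (5D strain, chorion removed) received static, light-shielded exposure at 28C.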

Test [10] is described as follows: Tanguay_ZF_120hpf_SWIM_legacy: (Legacy) Oregon State University Tanguay Lab 120 Hour Post-fertilization zebrafish Assay for Swim Bladder Malformation (AID 2283654).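 Also: swim bladder malformation in each larva scored yes or no under brightfield.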 The gist of the method:
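Tropical 5D embryos dechorionated at 4 hpf; 1 embryo/well from 6 hpf; static, sealed, dark exposure at 28C until 120 hpf; final DMSO 0.64%; 5uM trimethyltin chloride positive control; swim bladder defect recorded yes/no; dead embryos not scored.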

Test [11] in a line: Tanguay_ZF_120hpf_TRUN_legacy: (Legacy) Oregon State University Tanguay Lab 120 Hour Post-fertilization zebrafish Assay for Truncated Body (AID 2283655). An outline of the steps: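 Dechorionated Tropical 5D wild-type embryos placed singly from 6 hpf and statically exposed to 120 hpf at 28C, final DMSO 0.64%. Truncated body scored as present/absent by brightfield; not scored in dead embryos.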

The nature of test [12]: Tanguay_ZF_120hpf_NC_legacy: (Legacy) Oregon State University Tanguay Lab 120 Hour Post-fertilization zebrafish Assay for Notochord and Tail Malformation (AID 2283656). The gist of the method: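 Binary notochord-distortion calls, made by brightfield inspection, form the read-out; activity is fitted in the positive direction against DMSO. Exposure ran statically from 6 to 120 hpf at 28C with 0.64% DMSO.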

Read-out in test [13]: Broad substrate specificity ATP-binding cassette transporter ABCG2 (Homo sapiens) (UniProt Q9UNQ0)
As to the kind of experiment: CLD_ABCG2_6hr: CellzDirect (CLD) Gene Expression Assay for ABC Transporter (ABCG2) at 6 hours (AID 2283660). An outline of the steps: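 ABCG2 mRNA induction measured by qNPA chemiluminescence in human primary hepatocyte cultures, 6 h post-dose. Chemicals tested at several concentrations against a 0.2% DMSO vehicle; positive-direction fit relative to DMSO.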

Read-out in test [14]: xenobiotic metabolism (CYP1A1), CYP1A1 (gene 1543)
As to the kind of experiment: CLD_CYP1A1_6hr: CellzDirect (CLD) Gene Expression Assay for xenobiotic metabolism (CYP1A1) at 6 hours (AID 2283661).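 As to AC50: potency for transcript induction above DMSO vehicle baseline.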 An outline of the steps: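 Read-out 6 h post-dose: qNPA chemiluminescent quantitation of transcript induction against 0.2% DMSO. Cells were cultured primary human hepatocytes from two separate donor preparations; phase-contrast morphology annotated apparent cytotoxicity.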

Read-out in test [15]: ABC Transporter (ABCB1), ABCB1 (gene 5243)
As to the kind of experiment: CLD_ABCB1_6hr: CellzDirect (CLD) Gene Expression Assay for ABC Transporter (ABCB1) at 6 hours (AID 2283659).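 Also: hits raise ABCB1 transcript above the DMSO vehicle baseline.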 An outline of the steps:
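ABCB1 transcript measured by quantitative nuclease protection assay, chemiluminescent read-out, 6 h after dosing human hepatocyte cultures (0.2% DMSO vehicle, daily redosing). Activity fitted as increase over DMSO baseline; cytotoxicity flagged by phase-contrast morphology.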

Read-out in test [16]: kallikrein-3 (KLK3), KLK3 (gene 354)
As to the kind of experiment: LTEA_HepaRG_KLK3: Life Technologies and Expression Analysis (LTEA) Assay for kallikrein-3 (KLK3) using HepaRG (AID 2283652; active = hit-call score of the fitted dose curve at least 0.9, where 1 is the maximum; inactive = score below 0.9). The conditions noted are these: mRNA level, 48 h; actives raise or lower the signal. An outline of the steps:
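KLK3 transcript levels were measured by TaqMan qRT-PCR with normalisation to three housekeeping genes. HepaRG cultures received chemicals for 48 h at up to 100 uM (half-log, 8 points, 0.5% DMSO vehicle), fitted in both directions against DMSO.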

Read-out in test [17]: solute carrier (SLC22A6), SLC22A6 (gene 9356)
As to the kind of experiment: LTEA_HepaRG_SLC22A6: Life Technologies and Expression Analysis (LTEA) Assay for solute carrier (SLC22A6) using HepaRG (AID 2283653; active = hit-call score of the fitted dose curve at least 0.9, where 1 is the maximum; inactive = score below 0.9). The conditions noted are these: mRNA level, 48 h; actives raise or lower the signal. An outline of the steps: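 Differentiated HepaRG cells exposed 48 h in serum-free induction medium to 8 half-log concentrations, top 100 uM, in 0.5% DMSO; SLC22A6 mRNA by Fluidigm qRT-PCR normalized to ACTB, GAPDH, POLR2A, fitted bidirectionally versus DMSO.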

Read-out in test [18]: solute carrier (SLC10A1), SLC10A1 (gene 6554)
As to the kind of experiment: LTEA_HepaRG_SLC10A1: Life Technologies and Expression Analysis (LTEA) Assay for solute carrier (SLC10A1) using HepaRG (AID 2283657; active = hit-call score of the fitted dose curve at least 0.9, where 1 is the maximum; inactive = score below 0.9). The conditions noted are these: mRNA level, 48 h; actives raise or lower the signal. An outline of the steps:
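HepaRG, 48 h exposure, 8-pt half-log curve from 100 uM in 0.5% DMSO, duplicates. Read-out: TaqMan qRT-PCR of SLC10A1 mRNA, normalized to three housekeeping genes. Gain/loss fit vs DMSO baseline.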

Read-out in test [19]: matrix metalloproteinase-1 (MMP1), MMP1 (gene 4312)
As to the kind of experiment: LTEA_HepaRG_MMP1: Life Technologies and Expression Analysis (LTEA) Assay for matrix metalloproteinase-1 (MMP1) using HepaRG (AID 2283658; active = hit-call score of the fitted dose curve at least 0.9, where 1 is the maximum; inactive = score below 0.9). The conditions noted are these: mRNA level, 48 h; actives raise or lower the signal. An outline of the steps:
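Differentiated human HepaRG cells, 48 h post-plating in serum-free induction medium, were exposed 48 h to eight half-log concentrations topping at 100 uM in 0.5% DMSO, duplicate. MMP1 mRNA measured by Fluidigm TaqMan qRT-PCR, normalized to ACTB, GAPDH, POLR2A; bidirectional fits versus DMSO.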

Sequence of Broad substrate specificity ATP-binding cassette transporter ABCG2 (Homo sapiens) (Q9UNQ0 whole entry, looked up): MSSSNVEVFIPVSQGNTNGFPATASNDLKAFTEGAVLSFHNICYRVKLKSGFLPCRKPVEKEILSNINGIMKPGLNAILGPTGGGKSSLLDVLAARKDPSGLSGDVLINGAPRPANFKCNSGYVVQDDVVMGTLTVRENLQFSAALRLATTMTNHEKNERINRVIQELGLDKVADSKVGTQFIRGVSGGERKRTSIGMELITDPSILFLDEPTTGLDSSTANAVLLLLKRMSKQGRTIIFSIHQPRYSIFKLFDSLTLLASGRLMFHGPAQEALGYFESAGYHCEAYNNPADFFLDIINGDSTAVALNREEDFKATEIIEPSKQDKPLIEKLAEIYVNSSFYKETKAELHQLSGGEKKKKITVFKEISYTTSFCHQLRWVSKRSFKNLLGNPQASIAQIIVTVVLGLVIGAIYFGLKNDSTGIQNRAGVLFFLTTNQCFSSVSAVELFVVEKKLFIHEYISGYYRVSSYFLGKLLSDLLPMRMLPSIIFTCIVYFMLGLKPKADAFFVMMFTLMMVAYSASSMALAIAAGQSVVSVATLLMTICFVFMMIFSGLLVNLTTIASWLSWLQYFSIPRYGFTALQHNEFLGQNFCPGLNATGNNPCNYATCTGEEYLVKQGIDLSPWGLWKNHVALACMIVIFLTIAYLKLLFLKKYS

Broadly, the AC50 is the concentration giving half of the maximal activity seen. For `Fc1ccc(Oc2ccnc3cc(Cl)cc(Cl)c23)cc1`, the call in test [1], in test [2], in test [3], in test [4], in test [5] and in test [6] was inactive. In addition, the call in test [7], in test [8], in [9], in test [10], in [11] and in test [12] was inactive. Further, the result in test [13] was inactive. Also, the AC50 in test [14] is 3.13 µM (active).

With `Cc1ccc(-c2c(Cl)nc(C#N)n2S(=O)(=O)N(C)C)cc1`, the outcome in test [1], in [2], in [3], in test [4], in test [5] and in test [6] was inactive. In addition, the result in [7], in [8], in [9], in [10], in [11] and in [12] was inactive. Moreover, the result in test [15] and in test [13] was inactive. Moreover, in test [14], the concentration at half-maximal activity (AC50) is 0.105 µM (active).

Regarding `CC(C)C1(C)N=C(c2nc3ccccc3cc2C(=O)O)NC1=O` (configuration not stated), the call in [1], in [2], in test [3], in test [4], in test [5] and in [6] was inactive. Besides, the molecule was called inactive in test [8], in test [9], in [10], in [11], in test [12] and in test [14].

Regarding `C=CC1(C)OC(=O)N(c2cc(Cl)cc(Cl)c2)C1=O` (configuration not stated), the molecule was called inactive in test [1], in test [2], in test [3], in [4], in test [5] and in [7]. In addition, the call in test [8], in [9], in test [16], in test [17], in test [10] and in test [11] was inactive. Further, the molecule was classed as inactive in test [12] and in [19]. Further, the concentration at half-maximal activity (AC50) in test [18] was 77.2 µM (active); in test [14], 1.47 µM (active).

As for `CCON=C(CC)C1=C(O)CC(c2c(C)cc(C)cc2C)CC1=O` (configuration not stated), the call in [1], in test [2], in test [3], in [4], in [5] and in test [6] was inactive. The result in test [7], in test [8], in [10], in test [11], in test [12] and in [13] was inactive. The call in [14] was inactive.

Regarding `OC(c1ccc(Cl)cc1)(c1cncnc1)c1ccccc1Cl` (configuration not stated), the molecule was called inactive in test [1], in test [2], in test [3], in test [4], in test [5] and in [6]. The molecule was called inactive in test [7], in [8], in test [16], in [17], in test [10] and in [12]. The call in test [15], in [13] and in test [14] was inactive. In addition, the half-maximal activity concentration (AC50) was 24.1 µM (active) in test [18] and 59.8 µM (active) in test [19].
